The results in this text go back to article PMC7862700, “An all-to-all approach to the identification of sequence-specific readers for epigenetic DNA modifications on cytosine”.

Assay in all cases: DAPPL (digital affinity profiling via proximity ligation, sequencing); 10 mM Tris-HCl pH 7.5, 50 mM NaCl, 1 mM DTT, 4% glycerol, room temperature, 30 min; GST-TFs on glutathione beads, 16-mer random dsDNA library, 0.1% formaldehyde crosslink after washing; high values mean tight binding
For one test, the target named is T1, FLI1 (Homo sapiens, UniProt Q01543 1-452).
T1 sequence: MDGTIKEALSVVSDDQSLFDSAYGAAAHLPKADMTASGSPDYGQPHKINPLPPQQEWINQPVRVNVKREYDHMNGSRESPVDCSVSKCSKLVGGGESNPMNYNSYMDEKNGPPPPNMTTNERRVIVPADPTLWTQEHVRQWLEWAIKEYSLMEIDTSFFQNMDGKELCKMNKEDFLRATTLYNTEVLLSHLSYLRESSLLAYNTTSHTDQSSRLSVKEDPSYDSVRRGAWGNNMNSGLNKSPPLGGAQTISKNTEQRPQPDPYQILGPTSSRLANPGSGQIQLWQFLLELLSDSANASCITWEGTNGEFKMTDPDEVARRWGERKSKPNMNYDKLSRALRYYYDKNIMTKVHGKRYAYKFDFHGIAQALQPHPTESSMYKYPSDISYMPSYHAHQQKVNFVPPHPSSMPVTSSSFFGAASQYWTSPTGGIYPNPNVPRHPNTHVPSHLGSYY
The following applies: protein: recombinant; tags: N-terminal GST; dsDNA, one strand shown. In outline: (§1)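 Beads coated with glutathione captured GST-fused human transcription factors that had been expressed in yeast, and the factors were then given DNA barcodes and pooled with a tag-only sample. The pools were incubated with 200 nmole of a random double-stranded 16-mer DNA library in Tris/NaCl/DTT/glycerol buffer for 30 min at room temperature, washed, crosslinked with 0.1% formaldehyde and proximity-ligated with BsaI/T4 ligase at 37 °C for 1 h. PCR amplification and Illumina NextSeq500 sequencing came last. Binding signal is each hexamer's read frequency for a factor divided by its frequency for the tag-only sample.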

The next test addresses T2, ELK1 (Homo sapiens, UniProt P19419 1-428).
T2 sequence: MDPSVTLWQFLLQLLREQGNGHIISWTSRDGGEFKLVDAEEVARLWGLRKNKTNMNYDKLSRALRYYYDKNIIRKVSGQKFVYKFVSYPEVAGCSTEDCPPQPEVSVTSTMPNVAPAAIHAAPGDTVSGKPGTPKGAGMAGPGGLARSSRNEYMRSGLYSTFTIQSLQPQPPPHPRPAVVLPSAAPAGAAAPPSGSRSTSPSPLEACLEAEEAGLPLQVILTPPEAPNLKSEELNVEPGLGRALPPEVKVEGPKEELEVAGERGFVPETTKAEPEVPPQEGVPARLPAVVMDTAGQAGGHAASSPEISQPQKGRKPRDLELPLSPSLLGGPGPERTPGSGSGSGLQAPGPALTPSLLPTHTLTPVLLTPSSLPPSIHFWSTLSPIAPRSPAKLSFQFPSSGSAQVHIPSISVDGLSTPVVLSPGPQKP
The following applies: protein: recombinant; tags: N-terminal GST; dsDNA, one strand shown. In outline:
as §1

A further test has as its target T3, GABPA (Homo sapiens, UniProt Q06546 1-454).
T3 sequence: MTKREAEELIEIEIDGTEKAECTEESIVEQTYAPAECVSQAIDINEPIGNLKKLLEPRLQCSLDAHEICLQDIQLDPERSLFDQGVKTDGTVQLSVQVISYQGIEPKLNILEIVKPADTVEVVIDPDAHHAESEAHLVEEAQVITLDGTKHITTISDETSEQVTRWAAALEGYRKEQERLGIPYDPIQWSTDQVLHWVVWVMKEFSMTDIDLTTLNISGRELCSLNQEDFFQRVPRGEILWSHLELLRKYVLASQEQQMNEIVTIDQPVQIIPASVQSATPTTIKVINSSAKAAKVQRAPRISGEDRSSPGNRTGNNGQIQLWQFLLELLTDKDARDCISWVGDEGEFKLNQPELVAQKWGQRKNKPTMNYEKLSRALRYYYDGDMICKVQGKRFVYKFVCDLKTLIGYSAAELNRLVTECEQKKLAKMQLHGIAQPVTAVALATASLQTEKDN
The following applies: protein: recombinant; tags: N-terminal GST; dsDNA, one strand shown. In outline: as §1

In another test the target is T4, ERG (Homo sapiens, UniProt P11308 1-479).
T4 sequence: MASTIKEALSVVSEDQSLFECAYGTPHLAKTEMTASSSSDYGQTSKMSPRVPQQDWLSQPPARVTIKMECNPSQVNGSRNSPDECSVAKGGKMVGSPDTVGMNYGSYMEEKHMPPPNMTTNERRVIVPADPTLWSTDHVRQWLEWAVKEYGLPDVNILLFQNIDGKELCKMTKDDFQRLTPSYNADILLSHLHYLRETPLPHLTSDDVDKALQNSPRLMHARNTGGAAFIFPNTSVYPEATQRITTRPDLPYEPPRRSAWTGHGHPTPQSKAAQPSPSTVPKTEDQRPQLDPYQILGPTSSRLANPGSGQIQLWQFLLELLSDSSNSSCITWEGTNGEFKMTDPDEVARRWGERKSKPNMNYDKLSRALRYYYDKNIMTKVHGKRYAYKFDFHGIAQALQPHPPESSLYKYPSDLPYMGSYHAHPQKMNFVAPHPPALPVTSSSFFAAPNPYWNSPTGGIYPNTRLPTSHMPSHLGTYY
The following applies: protein: recombinant; tags: N-terminal GST; dsDNA, one strand shown. In outline: as §1

A further test concerns the target ELF1 (Homo sapiens, UniProt P32519 1-619). The following applies: protein: recombinant; tags: N-terminal GST; dsDNA, one strand shown. In outline: as §1
A further test deals with T5, EHF (Homo sapiens, UniProt Q9NZC4 1-300).
T5 sequence: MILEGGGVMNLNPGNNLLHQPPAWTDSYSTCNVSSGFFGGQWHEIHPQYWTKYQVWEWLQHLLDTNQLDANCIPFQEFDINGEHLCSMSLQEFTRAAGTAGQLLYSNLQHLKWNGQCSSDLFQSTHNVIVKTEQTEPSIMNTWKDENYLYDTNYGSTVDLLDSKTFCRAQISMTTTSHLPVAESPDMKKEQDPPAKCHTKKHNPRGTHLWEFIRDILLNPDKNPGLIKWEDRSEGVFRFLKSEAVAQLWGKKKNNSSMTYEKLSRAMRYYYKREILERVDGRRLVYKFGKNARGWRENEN
The following applies: protein: recombinant; tags: N-terminal GST; dsDNA, one strand shown. In outline:
as §1

The next test concerns the target SPI1 (Homo sapiens, UniProt P17947 1-270). The following applies: protein: recombinant; tags: N-terminal GST; dsDNA, one strand shown. In outline:
as §1

Another test addresses T6, ELK3 (Homo sapiens, UniProt P41970 1-407).
T6 sequence: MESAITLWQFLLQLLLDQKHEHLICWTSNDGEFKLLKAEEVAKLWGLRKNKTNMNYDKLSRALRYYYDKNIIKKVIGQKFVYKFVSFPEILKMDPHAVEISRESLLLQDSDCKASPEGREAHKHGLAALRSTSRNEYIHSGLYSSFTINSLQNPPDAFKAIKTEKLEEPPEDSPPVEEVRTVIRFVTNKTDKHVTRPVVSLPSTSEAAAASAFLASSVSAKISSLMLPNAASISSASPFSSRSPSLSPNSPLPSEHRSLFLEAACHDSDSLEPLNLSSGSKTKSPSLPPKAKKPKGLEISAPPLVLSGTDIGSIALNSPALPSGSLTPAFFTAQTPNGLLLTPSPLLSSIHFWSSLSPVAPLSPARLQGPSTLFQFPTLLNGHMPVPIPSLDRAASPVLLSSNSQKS
The following applies: protein: recombinant; tags: N-terminal GST; dsDNA, one strand shown. In outline: as §1

The target in another test is ETV5 (Homo sapiens, UniProt P41161 1-510). The following applies: protein: recombinant; tags: N-terminal GST; dsDNA, one strand shown. In outline: as §1
The next test addresses HSF1 (Homo sapiens, UniProt Q00613 1-529). The following applies: protein: recombinant; tags: N-terminal GST; chain copies: 3; dsDNA, one strand shown. In outline: as §1
For a further test, the target named is T7, SPIC (Homo sapiens, UniProt Q8N5J4 1-248).
T7 sequence: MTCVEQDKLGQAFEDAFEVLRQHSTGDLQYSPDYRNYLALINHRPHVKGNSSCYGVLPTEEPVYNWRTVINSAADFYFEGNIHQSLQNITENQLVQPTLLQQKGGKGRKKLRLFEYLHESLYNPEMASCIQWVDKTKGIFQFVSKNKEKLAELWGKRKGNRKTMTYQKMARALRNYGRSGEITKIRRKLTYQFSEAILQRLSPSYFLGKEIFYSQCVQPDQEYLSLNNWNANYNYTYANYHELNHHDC
The following applies: protein: recombinant; tags: N-terminal GST; dsDNA, one strand shown. In outline:
as §1

In a further test the target is ELF4 (Homo sapiens, UniProt Q99607 1-663). The following applies: protein: recombinant; tags: N-terminal GST; dsDNA, one strand shown. In outline:
as §1

In the next test the target is T8, ELK4 (Homo sapiens, UniProt P28324-2 1-405).
T8 sequence: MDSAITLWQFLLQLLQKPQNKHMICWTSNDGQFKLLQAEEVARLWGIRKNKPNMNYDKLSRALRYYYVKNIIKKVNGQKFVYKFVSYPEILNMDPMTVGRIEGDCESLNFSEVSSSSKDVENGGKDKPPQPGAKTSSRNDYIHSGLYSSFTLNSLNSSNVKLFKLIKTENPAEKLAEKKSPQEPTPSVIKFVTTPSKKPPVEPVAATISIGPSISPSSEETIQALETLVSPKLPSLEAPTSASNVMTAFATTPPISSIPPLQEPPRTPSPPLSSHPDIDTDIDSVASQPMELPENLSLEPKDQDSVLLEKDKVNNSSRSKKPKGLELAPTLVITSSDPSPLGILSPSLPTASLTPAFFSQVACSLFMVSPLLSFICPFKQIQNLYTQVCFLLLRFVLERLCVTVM
The following applies: protein: recombinant; tags: N-terminal GST; dsDNA, one strand shown. In outline: as §1

A further test deals with T9, ELF3 (Homo sapiens, UniProt P78545 1-371).
T9 sequence: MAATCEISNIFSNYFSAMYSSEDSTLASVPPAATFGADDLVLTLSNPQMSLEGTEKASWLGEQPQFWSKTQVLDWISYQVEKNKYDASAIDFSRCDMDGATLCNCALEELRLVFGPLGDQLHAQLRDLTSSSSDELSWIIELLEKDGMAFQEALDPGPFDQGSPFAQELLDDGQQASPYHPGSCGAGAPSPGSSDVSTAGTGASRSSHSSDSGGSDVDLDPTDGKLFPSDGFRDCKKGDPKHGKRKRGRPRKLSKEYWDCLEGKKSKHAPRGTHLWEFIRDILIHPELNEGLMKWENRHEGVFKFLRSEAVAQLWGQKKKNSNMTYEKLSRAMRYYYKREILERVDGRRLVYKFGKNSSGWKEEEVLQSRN
The following applies: protein: recombinant; tags: N-terminal GST; dsDNA, one strand shown. In outline:
as §1

Another test concerns the target CRX (Homo sapiens, UniProt O43186 1-299). The following applies: protein: recombinant; tags: N-terminal GST; dsDNA, one strand shown. In outline:
as §1

Another test deals with ETV1 (Homo sapiens, UniProt P50549 1-477). The following applies: protein: recombinant; tags: N-terminal GST; dsDNA, one strand shown. In outline:
as §1

Chain of CRX (O43186 whole entry): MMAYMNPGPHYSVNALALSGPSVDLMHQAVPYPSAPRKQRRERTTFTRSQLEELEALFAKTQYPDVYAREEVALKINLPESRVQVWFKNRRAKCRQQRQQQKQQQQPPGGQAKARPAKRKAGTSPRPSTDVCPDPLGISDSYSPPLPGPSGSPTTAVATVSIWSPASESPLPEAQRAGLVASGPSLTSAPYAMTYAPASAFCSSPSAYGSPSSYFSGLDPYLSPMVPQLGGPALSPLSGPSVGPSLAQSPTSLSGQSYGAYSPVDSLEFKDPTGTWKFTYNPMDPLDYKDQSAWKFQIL
Chain of ELF4 (Q99607 whole entry): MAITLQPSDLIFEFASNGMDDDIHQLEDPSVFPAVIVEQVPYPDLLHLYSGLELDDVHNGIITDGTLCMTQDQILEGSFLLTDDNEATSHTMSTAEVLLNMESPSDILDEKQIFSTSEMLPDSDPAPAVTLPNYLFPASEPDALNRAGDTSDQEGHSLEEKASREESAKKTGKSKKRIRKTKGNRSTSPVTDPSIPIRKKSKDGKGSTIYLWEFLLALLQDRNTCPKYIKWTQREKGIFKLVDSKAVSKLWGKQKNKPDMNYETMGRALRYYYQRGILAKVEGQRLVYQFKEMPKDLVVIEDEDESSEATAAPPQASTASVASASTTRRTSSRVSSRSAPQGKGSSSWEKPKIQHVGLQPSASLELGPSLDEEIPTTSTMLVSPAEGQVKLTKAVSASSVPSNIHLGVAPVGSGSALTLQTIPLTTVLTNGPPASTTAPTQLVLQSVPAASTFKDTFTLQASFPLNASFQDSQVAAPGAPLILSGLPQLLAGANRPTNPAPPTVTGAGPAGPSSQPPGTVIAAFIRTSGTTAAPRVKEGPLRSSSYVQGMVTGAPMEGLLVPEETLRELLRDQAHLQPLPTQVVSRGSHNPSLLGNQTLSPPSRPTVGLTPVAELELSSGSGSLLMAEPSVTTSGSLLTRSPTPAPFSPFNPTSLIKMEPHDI
Chain of ETV5 (P41161 whole entry): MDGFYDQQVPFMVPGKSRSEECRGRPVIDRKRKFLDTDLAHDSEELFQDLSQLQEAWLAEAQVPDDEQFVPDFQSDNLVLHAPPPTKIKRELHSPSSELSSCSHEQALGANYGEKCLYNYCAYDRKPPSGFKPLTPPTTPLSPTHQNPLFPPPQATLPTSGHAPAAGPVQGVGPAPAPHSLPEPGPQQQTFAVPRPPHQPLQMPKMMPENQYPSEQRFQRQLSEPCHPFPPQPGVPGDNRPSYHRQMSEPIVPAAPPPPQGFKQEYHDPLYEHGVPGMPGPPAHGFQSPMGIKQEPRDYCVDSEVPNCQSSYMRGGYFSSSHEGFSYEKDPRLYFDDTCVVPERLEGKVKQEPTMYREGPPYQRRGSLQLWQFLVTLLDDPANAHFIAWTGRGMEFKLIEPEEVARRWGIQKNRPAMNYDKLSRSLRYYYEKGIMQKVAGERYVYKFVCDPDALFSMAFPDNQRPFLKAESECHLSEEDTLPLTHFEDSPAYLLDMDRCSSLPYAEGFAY
Chain of ELF1 (P32519 whole entry): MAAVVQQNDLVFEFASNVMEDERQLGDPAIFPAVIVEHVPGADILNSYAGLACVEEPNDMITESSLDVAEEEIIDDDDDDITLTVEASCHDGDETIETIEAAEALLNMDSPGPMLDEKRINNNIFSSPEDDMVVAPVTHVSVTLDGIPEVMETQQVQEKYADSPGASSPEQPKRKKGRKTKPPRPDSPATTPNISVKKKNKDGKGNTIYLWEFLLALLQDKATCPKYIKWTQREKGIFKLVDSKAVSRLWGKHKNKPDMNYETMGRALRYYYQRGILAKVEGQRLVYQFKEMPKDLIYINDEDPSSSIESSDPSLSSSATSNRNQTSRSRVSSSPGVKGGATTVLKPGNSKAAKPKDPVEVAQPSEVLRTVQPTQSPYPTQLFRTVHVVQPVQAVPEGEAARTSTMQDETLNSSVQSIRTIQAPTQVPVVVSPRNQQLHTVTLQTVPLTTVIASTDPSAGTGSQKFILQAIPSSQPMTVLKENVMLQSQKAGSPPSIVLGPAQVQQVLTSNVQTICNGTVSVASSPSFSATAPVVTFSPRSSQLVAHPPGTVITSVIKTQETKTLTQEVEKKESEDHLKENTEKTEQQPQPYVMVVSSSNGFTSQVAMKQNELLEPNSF
Chain of HSF1 (Q00613 whole entry): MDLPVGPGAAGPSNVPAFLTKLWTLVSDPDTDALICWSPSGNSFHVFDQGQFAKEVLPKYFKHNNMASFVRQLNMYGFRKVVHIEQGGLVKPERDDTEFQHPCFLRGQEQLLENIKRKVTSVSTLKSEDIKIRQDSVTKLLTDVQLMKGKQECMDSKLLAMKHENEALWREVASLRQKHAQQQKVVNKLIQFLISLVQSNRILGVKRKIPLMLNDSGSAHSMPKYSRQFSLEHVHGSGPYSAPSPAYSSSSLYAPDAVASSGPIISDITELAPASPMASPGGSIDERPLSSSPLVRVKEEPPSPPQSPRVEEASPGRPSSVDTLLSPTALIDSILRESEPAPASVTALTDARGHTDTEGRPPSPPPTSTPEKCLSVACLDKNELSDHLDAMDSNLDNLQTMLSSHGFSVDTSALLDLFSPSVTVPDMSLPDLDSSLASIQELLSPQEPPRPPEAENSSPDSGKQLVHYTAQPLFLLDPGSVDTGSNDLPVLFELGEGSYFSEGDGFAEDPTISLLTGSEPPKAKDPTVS
Chain of ETV1 (P50549 whole entry): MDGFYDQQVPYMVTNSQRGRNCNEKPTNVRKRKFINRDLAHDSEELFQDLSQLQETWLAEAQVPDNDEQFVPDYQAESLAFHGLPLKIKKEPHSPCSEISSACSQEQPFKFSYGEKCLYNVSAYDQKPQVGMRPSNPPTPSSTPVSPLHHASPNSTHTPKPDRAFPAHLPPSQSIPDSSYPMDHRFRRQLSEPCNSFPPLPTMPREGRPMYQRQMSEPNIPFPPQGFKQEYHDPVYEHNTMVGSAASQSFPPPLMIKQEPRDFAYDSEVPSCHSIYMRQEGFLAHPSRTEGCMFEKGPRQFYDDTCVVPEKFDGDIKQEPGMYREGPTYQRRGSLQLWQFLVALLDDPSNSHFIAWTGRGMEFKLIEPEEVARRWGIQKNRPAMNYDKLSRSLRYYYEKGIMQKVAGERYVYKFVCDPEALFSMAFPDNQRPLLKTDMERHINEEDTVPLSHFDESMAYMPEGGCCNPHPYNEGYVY

With ATGAAG, the binding signal was 1.1 fold enrichment (6-mer frequency, TF over GST control) with FLI1; 1.1 fold enrichment (6-mer frequency, TF over GST control) with ELK1; 1.04 fold enrichment (6-mer frequency, TF over GST control) with GABPA; 1.1 fold enrichment (6-mer frequency, TF over GST control) in the test with ERG; 1.04 fold enrichment (6-mer frequency, TF over GST control) with ELF1; 1.06 fold enrichment (6-mer frequency, TF over GST control) with EHF. The binding signal in the test with SPI1 is 1.05 fold enrichment (6-mer frequency, TF over GST control); with ELK3, 1.05 fold enrichment (6-mer frequency, TF over GST control); with ETV5, 1.01 fold enrichment (6-mer frequency, TF over GST control); with HSF1, 1.07 fold enrichment (6-mer frequency, TF over GST control); with SPIC, 1.14 fold enrichment (6-mer frequency, TF over GST control); with ELF4, 1.08 fold enrichment (6-mer frequency, TF over GST control). Moreover, the binding signal was 1.17 fold enrichment (6-mer frequency, TF over GST control) with ELK4; 1.02 fold enrichment (6-mer frequency, TF over GST control) in the test with ELF3; 1.04 fold enrichment (6-mer frequency, TF over GST control) with CRX.
For the sequence TCATGA, the binding signal in the test with FLI1 is 1.12 fold enrichment (6-mer frequency, TF over GST control); with ELK1, 1 fold enrichment (6-mer frequency, TF over GST control); in the test with GABPA it was 1.18 fold enrichment (6-mer frequency, TF over GST control); with ELF1 it was 1.03 fold enrichment (6-mer frequency, TF over GST control); with EHF it was 1.07 fold enrichment (6-mer frequency, TF over GST control); in the test with ELK3, 1.05 fold enrichment (6-mer frequency, TF over GST control). Also, the binding signal with ETV5 is 1.08 fold enrichment (6-mer frequency, TF over GST control); with HSF1, 1.06 fold enrichment (6-mer frequency, TF over GST control); with SPIC it was 1.07 fold enrichment (6-mer frequency, TF over GST control); with ELF4 it was 1.06 fold enrichment (6-mer frequency, TF over GST control); in the test with ELK4, 1.03 fold enrichment (6-mer frequency, TF over GST control); in the test with ELF3 it was 1 fold enrichment (6-mer frequency, TF over GST control). The binding signal with CRX was 1.07 fold enrichment (6-mer frequency, TF over GST control); in the test with ETV1, 1.14 fold enrichment (6-mer frequency, TF over GST control).
